Bioassay records as filed in PubChem.
BAZ2B block = blocks human BAZ2B; Q9UIF8; AlphaScreen BAZ2B-H3K14Ac peptide displacement; Potency, µM (top dose mostly 114 µM), most hits filed as inhibitors; actives 4.4% (n = 360,000); AID 504333; further: nearly all actives have a fitted effect of over 60% in size
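Protein-peptide AlphaScreen: BAZ2B 50 nM, b-H3K14Ac 50 nM, 1x PBS pH 7.4 + 0.01% Tween-20. Preincubation 30 min RT; cpd 30 min RT (top 110 uM); beads 20 min RT, light-protected.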
GLS inh = inhibitors of human glutaminase (GLS); O94925; GLS enzymatic activity, qHTS titration; Potency, µM (series often up to 45.5 µM), usual class: inhibitors; actives 0.21% (n = 410,000)
Target sequence (O94925 whole entry, looked up): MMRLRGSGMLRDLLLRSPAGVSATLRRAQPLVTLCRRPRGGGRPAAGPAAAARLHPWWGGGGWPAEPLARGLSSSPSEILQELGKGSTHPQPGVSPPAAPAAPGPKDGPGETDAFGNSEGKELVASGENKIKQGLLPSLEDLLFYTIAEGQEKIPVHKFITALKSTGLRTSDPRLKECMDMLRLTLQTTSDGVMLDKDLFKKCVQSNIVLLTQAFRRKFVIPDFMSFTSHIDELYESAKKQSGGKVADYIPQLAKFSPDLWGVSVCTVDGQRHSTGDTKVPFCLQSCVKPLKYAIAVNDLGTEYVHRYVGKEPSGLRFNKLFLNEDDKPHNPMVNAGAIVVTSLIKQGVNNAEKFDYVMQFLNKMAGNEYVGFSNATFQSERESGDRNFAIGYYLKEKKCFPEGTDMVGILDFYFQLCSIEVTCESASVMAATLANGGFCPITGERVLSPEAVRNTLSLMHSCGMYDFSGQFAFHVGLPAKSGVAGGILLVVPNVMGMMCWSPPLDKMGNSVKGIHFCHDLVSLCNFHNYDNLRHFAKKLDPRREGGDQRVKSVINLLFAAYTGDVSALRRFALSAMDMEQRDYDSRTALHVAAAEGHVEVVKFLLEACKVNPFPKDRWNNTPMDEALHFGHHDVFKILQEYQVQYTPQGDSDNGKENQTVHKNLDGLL
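Coupled fluorescence readout: glutamate oxidase/HRP/Amplex Red detect glutamate formed by hKGA from L-glutamine (1 mM solution added). Buffer 45 mM KH2PO4 pH 8.2, 0.02% Tween-20; reads at t0 and 30 min RT.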
JMJD2A Tudor inh = blocks the human JMJD2A Tudor domain; AlphaScreen JMJD2A-Tudor / H3K4me3 peptide binding; Potency, µM (doses to about 114 µM), usual class: inhibitors; actives 4.4% (n = 390,000); AID 504339; further: nearly all actives have a fitted effect of over 50% in size
HP1b chromo inh = HP1-beta chromodomain-methylated histone interaction inhibition | P83916 | AlphaScreen HP1-beta / biotin-H3K9me3 peptide binding | Potency, µM (series often up to 114 µM), hits mostly inhibitors | actives 0.56% (n = 390,000) | AID 540317; further: nearly all actives have a fitted effect of over 70% in size
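HP1-beta protein (50 nM final) preincubated 30 min at room temperature with biotinylated H3(1-18)K9me3 peptide (50 nM) in PBS pH 7.4, 0.01% Tween-20, then compound added for 30 min. AlphaScreen streptavidin donor/nickel chelate acceptor beads (10 ug/mL final), 30 min dark, luminescence read.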
G9a inh = inhibitors of human histone lysine methyltransferase G9a; Q96KQ7; G9a H3K9 monomethylation, AlphaScreen, 2 h; Potency, µM (highest dose often 102 µM), most hits filed as inhibitors; actives 8.8% (n = 350,000); further: nearly all actives have a fitted effect of over 75% in size
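Chemiluminescent proximity detection of H3K9 monomethylation, read after 10 min bead incubation in the dark. Reaction: 20 nM G9a, 500 nM biotin-H3K9 peptide, 20 uM SAM cofactor, 2 h, room temperature, following 15 min enzyme-compound preincubation.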
Large screens that a line does not name were inactive. Only some compounds are listed: those with a hit (about 10% of all), similar ones and a draw of the others. The call rests on the fitted dose curve; in most records, active means well fitted curve in the direction sought with a large enough effect; inconclusive means small, poorly fitted or top-dose-only effect, or another doubt; inactive means no such curve, though single readings can be large; an effect the other way counts as inactive or inconclusive.

Cc1ccc(Nc2nc(N)c([N+](=O)[O-])c(N3CCOCC3)n2)cc1C	JMJD2A Tudor inh inconclusive, G9a inh inconclusive
CSc1nsc(SC)c1C(=O)O	G9a inh 45µM
N#Cc1c(N(CCO)CCO)nc(N)c2c(N)nc3c(c12)CC(=O)N3Cc1cccs1	BAZ2B block inconclusive, GLS inh inconclusive, JMJD2A Tudor inh inconclusive, G9a inh 44.7µM
N/C(=N\OC(=O)N1c2ccccc2Sc2ccccc21)c1ccccc1	BAZ2B block inconclusive, JMJD2A Tudor inh inconclusive, G9a inh 45µM
Cc1ccc2nc3c(nc2c1C)C(O)=C3O	GLS inh inconclusive, HP1b chromo inh inconclusive, G9a inh 12.6µM
CCCN1C(=O)/C(=C2/C=Cc3ccccc3N2CC)SC1=S	BAZ2B block 2.8µM, JMJD2A Tudor inh 5.6µM, HP1b chromo inh 3.2µM, G9a inh 3.2µM
CN(C)c1ccc(CN(C(=O)C2COc3ccccc3O2)C2CCS(=O)(=O)C2)cc1 (stereo not given)	BAZ2B block 56µM, JMJD2A Tudor inh inconclusive, G9a inh 45µM
COc1ccc(/C=N/NC(=O)c2nnn(-c3nonc3N)c2-c2cccc(OC)c2)cc1	none
Cc1ccc(S(=O)(=O)N2C[C@H]3C(=O)C[C@@H](c4ccccc4)N(S(=O)(=O)c4ccc(C)cc4)[C@H]3C[C@H]2c2ccccc2Cl)cc1	none (no result: BAZ2B block, JMJD2A Tudor inh, HP1b chromo inh, G9a inh)
C/C(=N\NC(=O)c1ccc(O)cc1)c1ccc2c(c1)Nc1ccccc1S2	BAZ2B block 50.1µM, GLS inh inconclusive, JMJD2A Tudor inh 79.4µM, G9a inh 15.8µM
O=C(Nc1nc(-c2ccc(Cl)s2)cs1)c1ccco1	G9a inh 40µM
COc1ccc(OC)c(-n2c(-c3ccc(C)cc3)n[nH]c2=S)c1	JMJD2A Tudor inh inconclusive, G9a inh inconclusive
CC(C)CC(NS(=O)(=O)OCC(Cl)(Cl)Cl)c1ccccc1 (stereo not given)	GLS inh inconclusive, JMJD2A Tudor inh 40µM
CC(=O)Nc1ccc(C2Nc3c(C)cc(C)cc3-c3cc(C)nn32)cc1 (stereo not given)	none
Cc1ccc(CN(Cc2ccco2)C(=O)c2ccc(OCC(C)C)cc2)cc1	none
COc1ccccc1NCC(=O)N/N=C/C=C/c1ccccc1	BAZ2B block inconclusive, JMJD2A Tudor inh inconclusive, G9a inh 28.2µM
[O-][n+]1c2ccccc2[n+]([O-])c2cc(O)ccc21	BAZ2B block 40µM, JMJD2A Tudor inh 79µM, HP1b chromo inh 45µM, G9a inh 1.4µM
Cc1cccc(-c2nsc(SCC(=O)Nc3nccs3)n2)c1	JMJD2A Tudor inh inconclusive, G9a inh 10µM
COc1ccc(/C=N/NC(=O)CN2CCCC2)cc1	none
CC1=[N+](C)c2c(ccc3cccnc23)C1(C)C	BAZ2B block 39.8µM, GLS inh inconclusive, JMJD2A Tudor inh 25.1µM, HP1b chromo inh inconclusive, G9a inh 3.16µM
CC(=O)c1cccc(NC(=O)CCNS(=O)(=O)c2cccc(C(C)=O)c2)c1	none
CC(=O)c1c(C)[nH]c(C(=O)OC(C)C(=O)NC2CCCCC2)c1C (stereo not given)	none (no result: BAZ2B block, JMJD2A Tudor inh, HP1b chromo inh, G9a inh)
CCn1cc(C(=O)O)c(=O)c2cc(F)c(N3CCN(C(=S)Nc4ccccc4OC)CC3)cc21	none
CC(C)C(=O)OCc1cn(-c2ccc(Cl)c(Cl)c2)nn1	JMJD2A Tudor inh 22.4µM
Cc1cc(Br)ccc1NC(=O)CN(C)C(=O)c1cc([N+](=O)[O-])ccc1N1CCOCC1	G9a inh 3.5µM
CCn1c(-c2ccc([N+](=O)[O-])cc2)n[nH]c1=S	JMJD2A Tudor inh 3.5µM, G9a inh 4µM
CC1CCCN(S(=O)(=O)c2cccc(C(=O)NCCCN3CCCC3=O)c2)C1 (stereo not given)	none (no result: BAZ2B block, JMJD2A Tudor inh, HP1b chromo inh, G9a inh)
COc1ccc(OC)c(-c2nn(-c3ccccc3)cc2C(=O)NC2(C)CCS(=O)(=O)C2)c1 (stereo not given)	none (no result: BAZ2B block, JMJD2A Tudor inh, HP1b chromo inh, G9a inh)
Cc1cc(C)cc(NC(=S)NCc2ccc3[nH]c4c(c3c2)CCCC4)c1	BAZ2B block 32µM, JMJD2A Tudor inh 50µM, HP1b chromo inh inconclusive, G9a inh inconclusive
O=C1c2cccc3c(O)ccc(c23)C(=O)N1c1ccc(Cl)cc1	G9a inh 45µM
COc1cc(CN(CCc2c(C)[nH]c3ccc(C)cc23)C(=S)NC(C)(C)C)cc(OC)c1OC	BAZ2B block inconclusive, JMJD2A Tudor inh 50µM, HP1b chromo inh inconclusive, G9a inh inconclusive
COc1ccc(/C=C/c2ccccc2)cc1C1C2C=CCCC2(C)C(=O)N1Cc1ccccc1 (stereo not given)	none (no result: BAZ2B block, GLS inh, G9a inh)
CC(Oc1ccccc1)C(=O)Nc1cccc(-c2nc3ccccc3[nH]2)c1 (stereo not given)	G9a inh 50µM
O=C(CC(c1ccccc1)c1ccccc1)Nc1ccc(O)cc1	GLS inh inconclusive (no result: G9a inh)
O=C(NCCSc1c[nH]c2ccccc12)c1ccc(Br)o1	G9a inh 79µM
N#Cc1c(Nc2ccccc2)s[nH]c1=O	G9a inh 12.6µM
Nc1ccc(C2=Nc3cccc4cccc(c34)N2)cc1	BAZ2B block 50µM, G9a inh inconclusive
CCCn1nc(C(=O)Oc2ccc3c(C)cc(=O)oc3c2)c2ccccc2c1=O	G9a inh 14µM
Cc1cc(Cl)c(OCCCn2cncn2)c(Br)c1	none
O=C1N/C(=C/c2ccco2)C(=O)N1Cc1ccccc1F	BAZ2B block inconclusive, JMJD2A Tudor inh inconclusive, HP1b chromo inh inconclusive, G9a inh 32µM
CCN(CC(=O)Nc1cc(OC)ccc1OC)Cc1nc2ccccc2c(=O)[nH]1	none
Cc1ccc(N/C=C/C(=O)c2cccs2)cc1C	none
N#Cc1c(-c2ccccc2)cc(C2CC2)nc1N	none
C[N+]12CCCCC1[C@@H](CO)CCC2 (stereo not given in full)	G9a inh 50µM
COC(=O)C[C@H]1C=C[C@@H](C(C(=O)OC)C(=O)OC)CN1C(C)=O	none (no result: BAZ2B block, G9a inh)
COC(=O)CC1C(=O)NCCN1C(=S)NC(=O)c1ccccc1[N+](=O)[O-] (stereo not given)	JMJD2A Tudor inh inconclusive, G9a inh inconclusive
CC1(C)SC(=S)N(/N=C/c2ccccc2O)C1N(O)C(=O)Nc1ccccc1 (stereo not given)	BAZ2B block inconclusive, GLS inh 1µM, JMJD2A Tudor inh inconclusive
COc1ccccc1CNN	BAZ2B block inconclusive, GLS inh inconclusive, JMJD2A Tudor inh 40µM, G9a inh 25µM
COc1ccc(C(=O)Nc2ccccc2C(=O)OCc2cc(=O)n3c4c(sc3n2)CCCC4)cc1	none
Nn1c(C2COc3ccccc3O2)n[nH]c1=S (stereo not given)	BAZ2B block inconclusive, JMJD2A Tudor inh 8.91µM, G9a inh 2.82µM
CC(=O)c1c(C)nn(CCC(=O)O)c1C	GLS inh inconclusive, JMJD2A Tudor inh 39.8µM, HP1b chromo inh inconclusive
COc1ccc(CCC(=O)NNC(=S)Nc2cccc(C(C)=O)c2)cc1	G9a inh 40µM
c1ccc(Cc2nnc3sc(C4COc5ccccc5O4)nn23)cc1 (stereo not given)	G9a inh 10µM
COc1ccc(Cl)cc1N(C)C(=O)Cn1cnc2sc(C)c(S(=O)(=O)N3CCN(c4ncccn4)CC3)c2c1=O	G9a inh inconclusive
Cc1ccc(N2CC(NC(=O)C(=O)c3c(C)[nH]c4ccccc34)CC2=O)cc1 (stereo not given)	none
CCOC(=O)C1CC(=O)c2cc(OC)c(OC)cc2C1 (stereo not given)	none
CCCCCCC(O)C/C=C\CCCCCCCC(=O)O (stereo not given)	none (no result: BAZ2B block, JMJD2A Tudor inh, HP1b chromo inh, G9a inh)
O=C(NNC(=O)C12CC3CC(CC(C3)C1)C2)c1cnccn1	G9a inh 3.2µM
Cc1ccc(-n2c(CCc3ccccc3)n[nH]c2=S)cc1C	GLS inh inconclusive, JMJD2A Tudor inh inconclusive, G9a inh 2µM
O=C(O)c1ccc(COc2ccccc2C=C2C(=O)c3ccccc3C2=O)cc1	none
C#CCOCCOCCOCCNc1nc(N2CCN(C(=O)Cn3cc(CCCN=C(N)N)nn3)CC2)nc(N2CCN(C(=O)[C@H]([C@@H](C)CC)n3cc(CCCN=C(N)N)nn3)CC2)n1	BAZ2B block inconclusive, G9a inh 22µM (no result: GLS inh, JMJD2A Tudor inh, HP1b chromo inh)
Cc1ccc(S(=O)(=O)c2[nH]c(-c3ccccc3)nc2SCC(N)=O)cc1	none
CCCCN1CC(C)(C)[C@H](CC(=O)NC)C1=O	none (no result: BAZ2B block, JMJD2A Tudor inh, HP1b chromo inh, G9a inh)
